Measurements published in PubChem BioAssay AID624330 (Southern Research Specialized Biocontainment Screening …, 2012).
In all, about 340,000 compounds went through this assay and about 2,100 (0.62%) were called active.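 Rule for the calls: active = first-screen hits whose inhibition reached a set limit at any dose in the follow-up dose series; inconclusive = inhibition above the set first-screen limit but never retested; inactive = the rest.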 These entries were drawn from the full list. Results with a measured potency or affinity are listed apart.

Each compound was assayed against Rac GTPase-activating protein 1 (Homo sapiens) (UniProt Q9H0H5) (assay: blockers of MgcRacGAP-driven Rac1 GTP hydrolysis – biochemical, ADP Hunter fluorescence, primary and confirmatory, confirmation (AID 624330;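 note: fluorescence reports GDP produced by GAP-driven GTP hydrolysis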)). Settings: MgcRacGAP-stimulated Rac1 GTP hydrolysis, at 30 µM, active compounds read high, GST-tagged Rac1 F28L mutant substrate.
Sequence of Rac GTPase-activating protein 1 (Homo sapiens) (Q9H0H5 whole entry, looked up): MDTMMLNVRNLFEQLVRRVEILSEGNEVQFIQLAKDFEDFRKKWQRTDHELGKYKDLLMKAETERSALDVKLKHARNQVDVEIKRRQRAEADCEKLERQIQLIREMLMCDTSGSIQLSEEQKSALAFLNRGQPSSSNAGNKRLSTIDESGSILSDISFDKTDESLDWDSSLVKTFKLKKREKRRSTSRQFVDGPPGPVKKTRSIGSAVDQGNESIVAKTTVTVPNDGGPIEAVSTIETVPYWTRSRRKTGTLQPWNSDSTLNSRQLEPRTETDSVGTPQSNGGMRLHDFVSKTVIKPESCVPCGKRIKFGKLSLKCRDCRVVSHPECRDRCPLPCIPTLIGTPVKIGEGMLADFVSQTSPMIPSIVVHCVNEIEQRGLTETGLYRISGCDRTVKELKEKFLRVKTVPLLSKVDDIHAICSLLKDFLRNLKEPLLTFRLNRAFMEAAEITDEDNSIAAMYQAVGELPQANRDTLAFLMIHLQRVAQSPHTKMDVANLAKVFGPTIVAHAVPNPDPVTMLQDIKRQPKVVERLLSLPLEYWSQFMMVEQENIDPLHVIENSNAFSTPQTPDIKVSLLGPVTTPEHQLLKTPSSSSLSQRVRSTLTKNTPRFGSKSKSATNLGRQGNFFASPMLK

inhibition, inactive:
COc1ccc(N2CCN(C(CNC(=O)OCc3ccccc3)c3ccco3)CC2)cc1 (stereo not given) 23%
COc1ccc(C2(C)NC(=O)N(CC(=O)Nc3c(C)n(C)n(-c4ccccc4)c3=O)C2=O)cc1 (stereo not given) -6.4%
CC(C)(C)OC(=O)C[C@@H]1C/C=C\C[C@H](CC(=O)N(CCO)Cc2ccccc2)C(=O)N[C@H](Cc2ccccc2)COC1=O -1.04%
N#C/C(=C\c1ccc(-c2ccc(C(=O)O)cc2)o1)c1nc2ccccc2[nH]1 2.64%
N#C/C(=C\c1cc([N+](=O)[O-])c(N2CCOCC2)cc1N1CCOCC1)c1nc2ccccc2[nH]1 6.08%
N#C/C(=C\c1ccc(Sc2ccccc2)o1)c1nc2ccccc2[nH]1 11.4%
N#C/C(=C\c1ccc(N2CCOCC2)c([N+](=O)[O-])c1)c1nc2ccccc2[nH]1 1.39%
CC1CN(C(=O)COC(=O)c2ccc3ccccc3c2)CC(C)O1 (stereo not given) 8.18%
CCCCOC(=O)c1cccc(NC(=O)CC)c1 -6.05%
O=C(C[C@H]1C/C=C\C[C@H](NC(=O)OCC2c3ccccc3-c3ccccc32)C(=O)OC[C@H](Cc2ccccc2)NC1=O)N[C@H](CO)Cc1ccccc1 3.81%
CC(OC(=O)CC(C)c1ccccc1)C(=O)Nc1ccc(Cl)cn1 (stereo not given) 4.3%
C/C=C/c1ccc(O)c(OC)c1 21.3%
COc1cc(/C=N/n2c(C)nc3ccccc3c2=O)cc(OC)c1O 7.15%
COc1ccc(/C=C/c2nc3ccccc3c(=O)n2-c2cccc(C(=O)O)c2)cc1 6.96%
COc1ccc(-n2c(/C=C3\C(=O)N(C)c4ccccc43)nc3ccccc3c2=O)cc1 9.39%
CCCc1nc2ccccc2c(=O)n1/N=C/c1ccccc1O 11.4%
COc1ccc(/C=N/n2c(C)nc3ccccc3c2=O)cc1OC 3.76%
COc1ccc(/C=C/c2nc(N)nc(-c3ccccc3O)n2)cc1OC 4.75%
CCCc1nc2ccccc2c(=O)n1/N=C/c1ccc(O)cc1 6.59%
O=C(CN1CCN(C(=O)C2CCCO2)CC1)Nc1cc(C(F)(F)F)ccc1Cl (stereo not given) 4.9%
CCOC(=O)C1CCN(C(=O)c2cc(S(=O)(=O)N3CCCCCC3)ccc2OC)CC1 0.78%
CCCCNC(=O)NC(C(=O)OC)C12CC3CC(CC(C3)C1)C2 (stereo not given) 0.62%
CCCN(CCC)CCNS(=O)(=O)c1ccc2c(c1)CCN2C(=O)C1CCC1 12.9%
CCCCN(CCCC)S(=O)(=O)c1ccc(NS(=O)(=O)c2ccc(NC(C)=O)cc2)cc1 5.52%
COc1ccc(-c2nn(-c3ccccc3)cc2C(=O)NC2CCCCC2C)cc1 (stereo not given) 7.37%
CCOCCCNC(=O)C1CCCN(S(=O)(=O)c2ccc(-n3cnnn3)cc2)C1 (stereo not given) 1.87%
CCOC(=O)c1ccc(NC(=S)NCCCn2ccnc2)cc1 -38.2%
COc1ccc(CCN2CN(S(=O)(=O)c3ccccc3)c3nc4ccccc4nc32)cc1OC 2.57%
CCOc1ccc(NC(=S)N(Cc2ccc(N(C)C)cc2)Cc2ccco2)cc1 1.67%
O=C(O)C1CCCN1S(=O)(=O)c1ccc2ccccc2c1 (stereo not given) -1.39%
COC(=O)c1cccc(NS(=O)(=O)c2ccc(OC)c(OC)c2)c1C 4.85%
O=C(CCCc1cccs1)Nc1nc(-c2ccc(F)cc2)cs1 9.23%
O=C(c1cccs1)N1CCN(c2ncc(C(F)(F)F)cc2Cl)CC1 8.94%
O=C(Cc1ccc(Cl)cc1)Nc1ccc2c(c1)C(=O)NC2=O 10.3%
COc1ccc(-c2c(-c3ccsc3)oc(=O)c3cc(OC)c(OC)cc23)cc1 3.56%
O=C(O)c1cccc(-n2c(/C=C/c3ccccc3)nc3ccccc3c2=O)c1 -7.35%
COc1cc(/C=C/c2ccc3cccc(O)c3n2)cc(OC)c1OC 3.89%
COc1ccc(/C=N/Nc2nc3ccccc3c(=O)n2-c2ccccc2)cc1OC 8.28%
CCOc1cc(/C=C/c2nc3ccccc3c(=O)[nH]2)ccc1O 11.1%
O=C(O)c1ccc(-n2c(/C=C/c3ccccc3)nc3ccccc3c2=O)cc1 -4%
COc1ccc(/C=C/c2ccc3cccc(O)c3n2)cc1Br 5.56%
Cc1cc(C)cc(Nc2c3c(nc4ncnn24)CCC3)c1 8.12%
CCC1=C(OC(=O)N(CC)CC)N2C(=O)OC(=NCCOC)[C@]2(Cc2ccccc2)[C@H]2C1=CC[C@H]1C(=O)N(CC(=O)OC)C(=O)[C@H]12 11.9%
CN(C(=O)c1cccc(NC(=O)Cc2ccc(NC(=O)C3CCN(C(=O)C4CC4)CC3)cc2)c1)C1CCC1 6.53%
O=C(NCc1cccnc1)C1CC(c2cccc(Br)c2)=NO1 (stereo not given) 0.07%
CC(C(=O)NCc1ccc(F)cc1)c1ccc([N+](=O)[O-])cc1 (stereo not given) 8.32%
CN1CCN(S(=O)(=O)c2ccc(Oc3ccc(F)cc3Br)nc2)CC1 6.58%
CCC1CCCCN1C(=S)NC(=O)c1cc(Br)ccc1Cl (stereo not given) 4.56%
CCc1nnc(NC(=O)Cn2nnc(-c3ccccc3F)n2)s1 5.2%
CCCCCCCn1c2c(c(=N)c3ccccc31)CCC2 9.88%
CCCCCn1c2c(c(=N)c3ccccc31)CCC2 7.04%
O=C(CN1CCC(NC(=O)Nc2ccccc2)CC1)Nc1ccccc1F 5.94%
Cc1ccc(S(=O)(=O)N(C)c2ccccc2C(=O)N2CCOCC2)cc1 6.35%
O=C(Cc1ccc(Br)cc1)NCCc1ccc(F)cc1 9.29%
COc1ccc(S(=O)(=O)NC(C)C(=O)N2CCCC2)cc1Cl (stereo not given) 1.21%
Cc1ccnc(Nc2nc(-c3ccc(O)cc3O)cs2)c1 15.2%
c1ccc(-c2csc(Nc3ccccn3)n2)cc1 13.5%
COc1ccc(-c2csc(Nc3ccccc3)n2)cc1 15.5%
COc1cccc(Nc2nc(-c3cccnc3)cs2)c1 10.7%
CCOc1ccc(Nc2nc(-c3cccnc3)cs2)cc1 6.12%
Cc1ccc(-c2csc(Nc3ccccn3)n2)cc1 14%
CN(C)c1ccc(Nc2nc(-c3cccnc3)cs2)cc1 14.4%
Cc1cccc(Nc2nc(-c3ccc(O)cc3O)cs2)n1 -2.8%
Cc1cccc2cc(COC(=O)COc3ccccc3)c(=O)[nH]c12 12%
CCC(=O)Oc1ccc(NC(=O)CSCc2ccccc2)cc1 13.9%
COc1ccc(CCNC(=O)COC(=O)Cc2ccccc2[N+](=O)[O-])cc1 3.96%
CCOC(=O)c1ccc(S(=O)(=O)N2CC(=O)Nc3ccccc32)cc1 8.64%
COc1ccc(-c2csc(NCc3ccco3)n2)cc1 12%
c1ccc(-c2csc(Nc3cccnc3)n2)cc1 3.24%
Cc1nc2ncccn2c1-c1csc(Nc2ccccc2)n1 11%
c1cncc(Nc2nc(-c3ccncc3)cs2)c1 6.09%
Cc1ccc(Nc2nc(-c3c(C)nc4ncccn34)cs2)cc1 11.3%
c1ccc(-c2csc(Nc3ncccn3)n2)cc1 0.5%
CC(=O)Nc1ccc(-c2csc(Nc3ncccn3)n2)cc1 7.36%
c1coc(CNc2nc(-c3ccncc3)cs2)c1 5.25%
O=C(O)CN1C(=O)NC2(CCc3ccccc32)C1=O (stereo not given) 2.93%
Cc1noc(C)c1S(=O)(=O)N1CCCC(C(=O)NCC2CCCO2)C1 (stereo not given) 4.53%
CC(C)c1ccc(NC2CCCN(C(=O)CN3CCOC3=O)C2)cc1 (stereo not given) 8.4%
CC(C)c1ccc(NC2CCCN(C(=O)CCN3CCCO3)C2)cc1 (stereo not given) 2.53%
CC(C)c1ccc(NC2CCCN(C(=O)CCN3Cc4ccccc4C3=O)C2)cc1 (stereo not given) 4.84%
COc1ccc(NC2CCCN(C(=O)CCCN3CCCCC3=O)C2)cc1 (stereo not given) 29.9%
COc1ccc(NC2CCCN(C(=O)CN3CCOC3=O)C2)cc1OC (stereo not given) 22.5%
COc1ccc(NC2CCCN(C(=O)CCN3CCOCC3)C2)cc1 (stereo not given) 12.5%
CN1OC[C@@H]2CN(Cc3cc(Cl)cc(Cl)c3)[C@H](c3cccc(-c4ccc(C#N)cc4)c3)C[C@@H]21 13.8%
COc1ccc(OCc2nnc(SCC(=O)N3CCCC3)o2)cc1 5.88%
CC1CN(Cc2ccccc2Cl)CC(C)O1 (stereo not given) 16.3%
O=C(COc1ccccc1[N+](=O)[O-])Nc1cccc(C(=O)Nc2ccccc2C(=O)O)c1 17.3%
C=CCC1NS(=O)(=O)O[C@H](CCCC)[C@@H]1O (stereo not given in full) -14.4%
O=C(O)CCC(=O)OCCc1cc2ccccc2c(=O)o1 -1.63%
O=C(c1ccc(=O)n(Cc2ccc(Cl)c(Cl)c2)c1)N1CCOCC1 1.2%
CC(C)N1C(=O)CSC1c1ccc(Br)cc1 (stereo not given) 9.21%
Cc1ccsc1/C=N/NC(=O)c1cccnc1 6.67%
Cc1ccccc1/C=N/NC(=O)c1cccnc1 4.63%
COc1ccc(/C=N/NC(=O)c2cccnc2)c2ccccc12 10.9%
O=C(N/N=C/c1cccc2ccccc12)c1cccnc1 7.15%
